HP1b chromo inh = inhibitors of HP1-beta chromodomain binding to methylated histone tails; P83916; AlphaScreen HP1-beta / biotin-H3K9me3 peptide binding; Potency, µM (titrated, usually from 114 µM), without a hit: at the top dose activity change, negative = inhibition, hits mostly inhibitors; actives 0.56% (n = 390,000); also: potency is read from the fitted curve at half-maximal effect; nearly all actives have a fitted effect of over 70% in size
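AlphaScreen: HP1-beta (50 nM) preformed 30 min with biotin-H3(1-18)K9me3 peptide (50 nM) in PBS pH 7.4, 0.01% Tween-20. Compound added for 30 min at RT, then streptavidin donor/nickel chelate acceptor beads (10 ug/mL) for 30 min.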
JMJD2A Tudor = blocks the human JMJD2A Tudor domain. AlphaScreen JMJD2A-Tudor / H3K4me3 peptide binding. Potency, µM (highest dose often 114 µM), inactives show top-dose activity change, negative = inhibition, hits mostly inhibitors. actives 4.4% (n = 390,000); also: potency is read from the fitted curve at half-maximal effect; % is scaled to controls: 0 for no effect and ±100 for the full control effect; nearly all actives have a fitted effect of over 50% in size
Target sequence (O75164 whole entry, looked up, the tested form may be a part): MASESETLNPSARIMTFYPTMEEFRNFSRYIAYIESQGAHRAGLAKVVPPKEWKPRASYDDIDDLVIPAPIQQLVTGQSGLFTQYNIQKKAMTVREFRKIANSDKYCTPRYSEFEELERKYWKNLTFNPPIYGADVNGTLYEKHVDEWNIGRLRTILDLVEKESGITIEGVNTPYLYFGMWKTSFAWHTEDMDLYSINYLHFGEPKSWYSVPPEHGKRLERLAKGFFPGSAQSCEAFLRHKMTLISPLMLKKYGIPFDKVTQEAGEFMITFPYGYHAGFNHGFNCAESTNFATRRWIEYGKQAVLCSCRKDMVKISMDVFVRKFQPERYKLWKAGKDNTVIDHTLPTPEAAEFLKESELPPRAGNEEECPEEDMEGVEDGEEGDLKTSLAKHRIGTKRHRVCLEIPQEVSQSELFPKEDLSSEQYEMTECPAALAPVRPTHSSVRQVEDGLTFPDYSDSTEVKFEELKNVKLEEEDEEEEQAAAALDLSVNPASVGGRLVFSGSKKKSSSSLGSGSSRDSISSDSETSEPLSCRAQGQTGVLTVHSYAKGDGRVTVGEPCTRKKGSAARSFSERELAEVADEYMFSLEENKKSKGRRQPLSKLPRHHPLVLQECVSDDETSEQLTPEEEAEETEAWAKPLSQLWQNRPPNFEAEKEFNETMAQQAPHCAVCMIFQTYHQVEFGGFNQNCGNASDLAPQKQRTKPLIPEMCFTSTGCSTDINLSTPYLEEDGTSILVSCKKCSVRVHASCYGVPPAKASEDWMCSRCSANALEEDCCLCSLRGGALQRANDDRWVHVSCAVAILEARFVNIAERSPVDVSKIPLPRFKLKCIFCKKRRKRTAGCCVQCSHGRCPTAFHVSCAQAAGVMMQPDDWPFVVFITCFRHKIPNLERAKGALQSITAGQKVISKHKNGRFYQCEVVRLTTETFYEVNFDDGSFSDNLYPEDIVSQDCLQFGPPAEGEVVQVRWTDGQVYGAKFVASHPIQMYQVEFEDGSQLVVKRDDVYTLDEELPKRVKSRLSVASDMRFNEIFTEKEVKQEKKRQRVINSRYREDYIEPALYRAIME
G9a block = G9a (human) methyltransferase inhibition | AID 504332 | Q96KQ7 | actives 8.8% (n = 350,000) | Potency, µM (top dose mostly 102 µM), for inactives: top-dose activity, negative = inhibition, actives largely listed as inhibitors | G9a H3K9 monomethylation, AlphaScreen, 2 h; also: potency is read from the fitted curve at half-maximal effect; % is scaled to controls: 0 for no effect and ±100 for the full control effect; nearly all actives have a fitted effect of over 75% in size
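Quantitative HTS format: methyltransferase activity on a biotin-tagged H3K9 peptide is measured by AlphaScreen, using a rabbit anti-monomethyl-H3K9 antibody with streptavidin donor and anti-IgG acceptor beads. Final levels are 20 nM enzyme, 500 nM peptide, 20 uM SAM; 2 h RT.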
BAZ2B inh = inhibitors of human BAZ2B bromodomain; actives 4.4% (n = 360,000); AlphaScreen BAZ2B-H3K14Ac peptide displacement; AID 504333; Q9UIF8; Potency, µM (highest dose often 114 µM), for inactives: top-dose activity change, negative = inhibition, hits mostly inhibitors; also: potency is read from the fitted curve at half-maximal effect; % is scaled to controls: 0 for no effect and ±100 for the full control effect; nearly all actives have a fitted effect of over 60% in size
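Multi-concentration screen (max 110 uM) measuring displacement of acetylated histone H3 peptide from BAZ2B by AlphaScreen, using 50 nM protein, 50 nM peptide and 10 ug/mL streptavidin donor plus Ni-chelate acceptor beads.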
PI5P4K alpha inh = blocks human PI5P4K alpha kinase activity; actives 1.2% (n = 330,000); P48426; PI5P4Kalpha enzyme, ADP-Glo luminescence, 60 min; active compounds read low; max response, %; active = max response of -50% or lower; inconclusive = between -30% and -50%; inactive = -30% or higher; also: value at the top dose of about 77 µM; % is scaled to controls: 0 for no effect and ±100 for the full control effect
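qHTS, 1536-well: enzyme/substrate mix, compound by pin tool, 5 microM ATP final; RT 60 min; ADP-Glo reagents 1 (45 min) then 2 (30 min); luminescence.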
PLK1 PBD inh = blocks phosphopeptide binding to human PLK1 polo-box domain; P53350; Plk1 PBD binding of FITC phosphopeptide, fluorescence polarization; Potency, µM, without a hit: max response, negative = inhibition, hits mostly inhibitors; actives 2.8% (n = 360,000); AID 720504; also: potency is read from the fitted curve at half-maximal effect; series mostly up to about 57 µM; % is scaled to controls: 0 for no effect and ±100 for the full control effect; nearly all actives have a fitted effect of over 65% in size
Active calls of the source: *; i = inactive; ? = inconclusive; · = no result given; [ ] = remark or other dose. Rows were chosen to be rich in hits. Some 12% of all compounds tested hit in one or more screens of this group. Unless noted, calls follow the shape of the dose curve; as a rule, active = well fitted curve in the direction sought with a large enough effect; inconclusive = small, poorly fitted or top-dose-only effect, or another doubt; inactive = no such curve, though single readings can be large; an effect the other way counts as inactive or inconclusive.

SMILES	HP1b chromo inh	JMJD2A Tudor	G9a block	BAZ2B inh	PI5P4K alpha inh	PLK1 PBD inh
CCOC(=O)c1c(NC(C)=O)c2c3c(sc2n1Cc1nc(-c2ccccc2OCC)oc1C)CCCC3	32.6%	-3.6%	1.7%[59 µM]	-17.4%	·	·
O=c1[nH]c(/C=C\c2ccc(O)c(O)c2)nc(O)c1[N+](=O)[O-]	-3.5%	?	39.8µM*	?	-80.1*	-6.0%
CCOc1cc(/C=C2\C(=O)N(c3nc(-c4ccc(Br)cc4)cs3)N=C2c2ccccc2)ccc1O	?	?	?	?	-83.1*	?
CCOc1cccc2sc(N(CCN(CC)CC)C(=O)c3ccco3)nc12	42.1%	?	-28.1%[59 µM]	-28.7%	·	·
CCc1ccc(NC(=O)Cn2c(=O)c3cc(Cl)ccc3n3nncc23)cc1	42.0%	-22.5%	46.1%[59 µM]	0.9%	·	·
CC(=O)c1sc(-c2ccccn2)nc1C	·	·	35.5µM*	6.1%	·	·
CCN(CC)CCN(C(=O)c1ccc2ccccc2c1)c1nc2ccc(F)cc2s1	37.1%	?	44.7µM*	-28.6%[57.1 µM]	-6.9	-12.8%
Cc1ccc(S(=O)(=O)CC(=O)Nc2nc3c(C)cc(C)cc3s2)cc1	23.2%	-24.7%	-5.9%[59 µM]	-14.0%	·	·
COc1cccc(N2CCN(c3ncc4c(n3)CCN(Cc3ccc(Br)cc3)C4)CC2)c1	-21.2%	56.2µM*	6.8%[12.7 µM]	22.4µM*	·	·
COc1ccc(CN2C(=O)CSCC2(C)C(=O)Nc2ccc3c(c2)OCCO3)cc1 (stereo unspecified)	·	·	·	·	1.5	-6.5%
COc1ccccc1N1CCN(C(=O)c2ccc([N+](=O)[O-])s2)CC1	-4.3%	-19.6%	44.7µM*	-5.1%	-11.7	-20.2%
CCOc1ccccc1N1CCN(Cc2ccc(Br)s2)CC1	?	3.16µM*	?	?	·	-0.2%
Cc1ccccc1-n1c(O)cc(=O)[nH]c1=S	28.9%	0.7%	44.7µM*	-21.3%	-29.3	-6.7%
CCN(CC)c1ccc(Nc2cc3n(c(=O)n2)CCc2cc(OC)c(OC)cc2-3)cc1	?	44.7µM*	20µM*	22.4µM*	-7.1	-11.0%
Cc1nc2nc(SCC(=O)NCCCN3CCCCCC3)nn2c(C)c1Cc1ccccc1Cl	17.1%	?	79.4µM*	-28.5%	-1.3	-14.4%
COC(=O)c1sc(N2C(=O)C(O)=C(C(=O)c3ccc(C)o3)C2c2ccco2)nc1C (stereo unspecified)	6.5%	-26.4%	·	-4.8%	-17.5	29.9µM*
O=C1/C(=C/c2ccccn2)SC(=S)N1NS(=O)(=O)c1ccccc1	-4.2%	-31.9%	?	-20.4%	-20.0	-16.1%
O=C(O)CCN=CC1=C(O)CC(c2ccccc2)CC1=O (stereo unspecified)	30.0%	-12.0%	22.7%	1.2%	-20.8	-5.7%
Cc1cccc(N2CCN(C(=O)C3CCCN(C(=O)c4cc5sccc5n4C)C3)CC2)c1C (stereo unspecified)	-3.0%	?	?	?	·	·
O=S(=O)(c1cccc(O)c1)N1CCN(S(=O)(=O)c2c(F)cccc2F)CC1	·	-21.1%	·	·	·	·
COc1ccc(S(=O)(=O)Nc2ccc3c(c2)N(C(C)=O)CCC3)cc1F	13.1%	-10.9%	6.2%[59 µM]	-6.3%	·	·
CC1CCCCN1C(=O)CSc1nc(C2CC2)nc2c1cnn2-c1ccccc1 (stereo unspecified)	-14.7%	-15.2%	?	6.9%	·	26.7µM*
CCOc1ccc(S(=O)(=O)N2Cc3ccccc3CC2C(=O)O)cc1 (stereo unspecified)	25.5%	2.9%[11.4 µM]	50.1µM*	?	1.5	?
O=C(CSc1nnc(C2COc3ccccc3O2)o1)NC1CCCCC1 (stereo unspecified)	40.8%	-14.1%	-12.7%[59 µM]	-24.0%	-2.8	-20.7%
Cc1c(NC(=O)Nc2ccc(Cl)c(Cl)c2)sc(=S)n1C	-8.6%	?	·	·	-12.5	?
SMILES	HP1b chromo inh	JMJD2A Tudor	G9a block	BAZ2B inh	PI5P4K alpha inh	PLK1 PBD inh
COc1ccc(NC(=O)c2ccc3c(SCC(=O)O)c4c(nc3c2)CCCC4)c(OC)c1	9.3%	?	50.1µM*	?	-9.5	-10.3%
O=C(N/N=C/c1cccc(O)c1)c1ccc(-n2cnnn2)cc1	59.0%	-12.5%	7.6%	8.3%	-10.5	0.1%
COc1cccc(CNC(=O)CCc2c(C)nc3c(c(C)nn3-c3ccc(C)c(C)c3)c2C)c1	11.3%	-12.1%	-1.4%[59 µM]	4.0%	·	·
COc1ccc(C(=O)C=Cc2ccc(OCc3ccccc3)c(OC)c2)cc1OC	·	·	·	·	3.6	-8.7%
Cc1cc(C)c2c(c1)[C@@H]1C=CC[C@@H]1[C@H](c1ccc(S(=O)(=O)N3CCOCC3)cc1)N2	1.3%	?	3.55µM*	-10.5%	?	?
CCCc1cc(Nc2cccc(OCC)c2)n2ncnc2n1	38.1%	-1.3%	56.2µM*	8.0%	·	-5.0%
CN1CCN(CCCNC(=O)c2ccc3c(Cl)c4c(nc3c2)CCCC4)CC1	10.8%	-23.1%	?	-6.5%	1.3	-19.2%
CC1CCC(C(C)C)C(OC(=O)C2=C3c4ccccc4S(=O)(=O)N3CC2)C1 (stereo unspecified)	54.2%	28.2%	25.1µM*	-2.7%	-4.6	-4.2%
O=c1c2c3c(sc2nc2n1CCCCC2)CCCC3	-30.6%	?	?	·	-17.5	26.7µM*
Cc1ccc(-c2[nH]c(=S)[nH]c(=O)c2C#N)cc1	25.4%	-19.9%	29.7%[0.501 µM]	-12.9%	-72.4*	-11.3%
Oc1ccccc1N1CCN(C(c2ccccc2)c2ccccc2)CC1	13.9%	-9.5%	?	-30.4%	23.2	6.0%
COc1ccc(C(NC(C)=O)c2cc(Cl)c3cccnc3c2O)cc1 (stereo unspecified)	57.8%	?	-10.0%[0.501 µM]	?	-1.0	0.9%
O=C1CSC(=S)N1Cc1cccnc1	?	?	?	39.8µM*	-18.3	?
CCc1cc2c(-c3ccccc3)cc(=O)oc2cc1OC(C)C(=O)O (stereo unspecified)	30.9%	5.8%	·	-0.4%	-5.2	-8.1%
c1ccc(-c2nc3ccccc3nc2-c2ccccn2)nc1	7.6%	-29.1%	?	?	·	-2.4%
COc1ccc(NC(=O)CN(C)S(=O)(=O)c2ccc(C)cc2)c([N+](=O)[O-])c1	12.5%	-12.8%	31.6µM*	-6.4%	-9.1	4.2%
CN(c1ccccc1)S(=O)(=O)c1cccc(NC(=O)Cn2cnc3c2c(=O)n(C)c(=O)n3C)c1	14.0%	-2.8%	?	8.7%	-4.8	-4.1%
O=C(O)CC1(O)C(=O)N(Cc2ccccc2)c2ccccc21 (stereo unspecified)	19.0%	-19.2%	·	-23.0%	-1.0	-9.6%
O=C(NCc1cccnc1)c1cc(C2CCCCN2C(=O)c2cccs2)on1 (stereo unspecified)	·	·	·	·	5.7	-4.0%
COc1cccc(/C=C2\SC(=S)N(CCC(=O)NCCc3ccc(O)cc3)C2=O)c1	2.6%	-19.1%	15.0%[59 µM]	-23.7%	-4.1	-8.3%
NC(=O)CSc1nnc(-c2ccccn2)n1N	30.0%	70.8µM*	-7.4%	22.4µM*	-6.9	4.2%
Cc1cccc(N2C(=O)c3cccc4c(N)ccc(c34)C2=O)c1	110.4%	56.2%	·	27.4%	-0.2	3.77µM*

Compound activity (PubChem BioAssay)
